The values that follow come from PubChem BioAssay AID463173 (ICCB-Longwood Screening Facility, Harvard Medical School, 2010).

The campaign covered roughly 52,000 compounds. About 4,300 (8.3%) were called active. Many of the other results were omitted from the sample, so actives are more common in it than they were. A number with no mark means an inactive call. Rule as the data show it: active = survival mostly below about 52% (no sharp cut-off); inactive = mostly above about 56%.

This assay deals with DeltatarO mutant. In words: S. aureus survival, RN4220 and DeltatarO strains – OD600, teichoic acid synthesis inhibitors, primary screen (AID 463173). As to conditions: S. aureus RN4220 wild type/DeltatarO growth, OD600, 18 h, hits give low values, screened at 18.75 µg/mL (by protocol).
For `COc1ccccc1Cn1c(CNS(=O)(=O)c2ccc(CC(C)C)cc2)nc2cccnc21`, the survival is 95%. The result for `COc1ccc(NC(=O)C2CCN(c3nc4ccccc4[nH]3)CC2)cc1OC` reads 66%; that for `COc1ccc(-c2noc(CC(=O)N(C)c3cccc(C)c3)n2)cc1`, 68%. The result for `COc1cc(OC)c(OC)cc1CN1CCc2nc(N3CCN(C)CC3)ncc2C1` reads 84%.

For the compound `CC(C)c1c(O)nc(SCCN2CCOCC2)[nH]c1=O`, the survival was 92%. The result for `S=c1nc(Cc2cccs2)[nH]c2ccccc12` reads 100%. The result for `O=C(NC1CCN(C(=O)NC2CCCCC2)CC1)c1ccc(F)cc1` reads 85%; that for `CCc1ccc(NC(=O)CSc2ncc(S(=O)(=O)c3cc(C)ccc3C)c(=O)[nH]2)cc1`, 59%; that for `CCc1ccccc1N1CC(c2nc3ccccc3n2CCCCOc2ccccc2)CC1=O` (stereo unspecified), 54%. The result for `Cn1nnc(C(O)CNCc2ccc(F)cc2)n1` (stereo unspecified) reads 105%. For the compound `COc1ccc(Cl)cc1N(C)C(=O)c1ccc2c(=O)n3c(nc2c1)CCCCC3`, the survival was 76%. The result for `COC(=O)c1c(NC(=O)c2c(OC)cccc2OC)sc2c1CCCC2` reads 13% (active); that for `Cc1ccc2c(c1)nnn2C1CCN(CC(=O)N(c2ccccc2)c2ccccc2)CC1`, 98%. The result for `CCOc1ccc(NC(=O)CSc2cn(CC(=O)N3CCOCC3)c3ccccc23)cc1` reads 95%; that for `Cc1ccc(-c2cnc(NCc3ccc(C(C)C)cc3)n2C)cc1`, -4% (active); that for `Cn1nc(-c2ccc(C(=O)Nc3cccc(C(F)(F)F)c3)cc2)c2ccccc2c1=O`, 57%.

As for `CCCCCNC(=O)c1ccc2c(c1)nc(C)n2-c1cccc(C)c1`, the survival was 0% (active). The result for `Cc1cccc(C(=O)NCc2nnc(SCC(=O)Nc3ccccc3F)n2-c2ccccc2)c1` reads 72%.

For the compound `Cc1ccc(NC(=O)COCc2cc(-c3cccs3)on2)cc1Cl`, the survival is 57%. The result for `CCOC(=O)c1ccc(NC(=O)c2cc(=O)c3ccc(C)c(C)c3o2)cc1` reads 45% (active).

On to `CCN1CCCC1CNCC(=O)NC1(C)C2CCC(C2)C1(C)C` (stereo unspecified), for which the survival is 100%. The result for `COc1ccc(Br)cc1S(=O)(=O)Nc1cc(-c2cn3ccccc3n2)ccc1C` reads 43% (active); that for `Cc1ccc2sc(N3CCN(C(=O)CCS(=O)(=O)c4ccc(F)cc4)CC3)nc2c1C`, 115%; that for `Cc1ccccc1N(C)S(=O)(=O)c1nnc(NC(=O)c2ccco2)s1`, 94%. For the compound `CCOc1ccc(C(=O)Nc2ccc3nc(N(CC)CC)cc(C)c3c2)cc1`, the survival is 70%. The result for `COc1cc(NC(=O)CN2CCCN(S(=O)(=O)c3ccc(F)cc3)CC2)cc(OC)c1` reads 74%; that for `Cc1ccc(C(=O)NCCSc2c(C)[nH]c3ccccc23)cc1C`, 55%; that for `COc1ccc(-c2cc(C(F)(F)F)nc(S(=O)(=O)CCCC(=O)Nc3ccccc3C(F)(F)F)n2)cc1OC`, 70%. The result for `CCc1ccc(C(c2ccccc2)c2c[nH]c3ccc(C)cc23)s1` (stereo unspecified) reads 69%; that for `COC(=O)c1ccc(Cn2c(SCc3ccccc3)nc3ccncc32)cc1`, 45% (active). With `Cc1nnc2c(Nc3cccc(O)c3)nc3ccccc3n12`, the survival is 68%.

In the case of `CN(C)c1ccc(C(C(=O)NCC2CCCO2)N(C(=O)Cn2nnc3ccccc32)c2ccc3c(c2)OCO3)cc1` (stereo unspecified), the survival was 90%. The result for `CC(=O)Nc1ccc(S(=O)(=O)NC2=NCN(CCO)CN2)cc1` reads 89%; that for `Cc1ccc(C)c(NC(=O)CCCn2nc(C)c3sc4ccccc4c3c2=O)c1`, 85%. Consider `CCC(C)NC(=O)Cn1c(=O)n(CCCC(=O)NCc2ccc(C)cc2)c(=O)c2ccccc21` (stereo unspecified), for which the survival was 94%. The result for `CCCCNC(=O)CC1N=C2c3ccccc3N=C(SCC(=O)NCc3ccccc3Cl)N2C1=O` (stereo unspecified) reads 72%; that for `Fc1ccccc1Nc1c2c(nc3ccccc13)CCC2`, 95%; that for `COc1cccc(C(=O)Nc2ccc3oc(-c4ccc5ccccc5c4)nc3c2)c1`, 55%.

As for `O=C(CN1C(=O)C2CCCCN2c2ccc(C(=O)N3CCCC3)cc21)NCc1cccc(F)c1` (stereo unspecified), the survival is 66%. Turning to `COc1ccccc1C1C=C(c2ccc(Cl)cc2)Nc2nc(-c3ccc(Cl)cc3)nn21` (stereo unspecified), the survival was 59%. The result for `COc1ccc(C(=O)Oc2c(Sc3ccccc3)c(C)nn2-c2ccccc2)c(OC)c1` reads 114%. The result for `COc1ccc(OC)c(CCNC(=O)c2csc3c2CCCCC3)c1` reads 44% (active); that for `CCc1cc(C(=O)N2CCN(c3ccccc3)CC2)no1`, 48%. For `CCc1ccc(-n2c(=O)c3c4c(sc3n(CC(=O)c3ccc(Cl)cc3)c2=O)CCC4)cc1`, the survival was 142%.

As for `COc1ccc(Cl)cc1C(=O)Nc1ccc2oc(-c3ccc(C(C)(C)C)cc3)nc2c1`, the survival was 82%. In the case of `CCc1ccc(NC(=O)CSC2=Nc3ccccc3C3=NC(CCC(=O)NCCc4ccccc4)C(=O)N23)cc1` (stereo unspecified), the survival is 81%. `COc1ccc(CCNC(=O)c2cc3c(=O)n(C)c4ccccc4c3s2)cc1OC`: the survival is 65%. Turning to `COCCCNC(=O)CCCN1C(=O)CCn2nc(-c3cccn3C)cc21`, the survival is 97%. In the case of `Cc1cc(C)cc(OC(C)C(=O)Nc2c(C(=O)c3ccccc3)oc3ccccc23)c1` (stereo unspecified), the survival was 17% (active).

Turning to `Cc1ccc(CN(Cc2ccco2)C(=O)c2oc3cc(Br)ccc3c2C)cc1`, the survival is 43% (active). As for `CCCC(=O)N1CCCC(c2nc(-c3ccc(C(C)C)cc3)no2)C1` (stereo unspecified), the survival was 103%. `O=C(Nc1ccc(Cl)cc1Cl)c1cc(S(=O)(=O)N2CCCCCC2)ccc1F`: the survival was 76%. For the compound `CCc1ccc(C2=CC(c3cccc(C)c3)n3c(nc4ccccc43)N2)cc1` (stereo unspecified), the survival was 80%. The result for `Cc1oc2ncnc(N3CCCCC3)c2c1C(=O)NCC1CCN(Cc2cccc(F)c2)CC1` reads -5% (active); that for `COCCN(Cc1cc2cc3c(cc2nc1Cl)OCO3)C(=O)Nc1ccccc1OC`, 92%.

As to `CCc1nn(CC(=O)N2CCCCC2)c(=O)c2cc3sccc3n12`, the survival was 65%.

As for `COc1cccc(CNC(=O)CSc2nc3ccccc3nc2Cc2ccc(C)cc2)c1OC`, the survival is 74%. The result for `Cc1cccc(-c2nc3c4ccccc4nc(NCc4ccc(F)cc4)n3n2)c1` reads 84%; that for `CCC(=O)N1CCc2cc(Br)cc(S(=O)(=O)N3CCCC(C(=O)NCc4ccccc4)C3)c21` (stereo unspecified), 107%; that for `COc1ccc(OC)c(C(=O)CN2C(=O)N(c3ccc(C)cc3)S(=O)(=O)c3ccccc32)c1`, 89%. The result for `CC1CCc2c(sc3nnn(Cc4ccc(F)cc4)c(=O)c23)C1` (stereo unspecified) reads -1% (active). Regarding `CCOC(=O)c1ccc(NC(=O)Nc2cc3c(cc2N2CCCC2)n(C)c(=O)n3C)cc1`, the survival is 82%.

In the case of `CC(=O)c1cccc(NC(=O)c2ccc(Cl)c(S(=O)(=O)N3CCOCC3)c2)c1`, the survival is 73%. With `CCOC(=O)c1cnc2ccccc2c1NCCc1ccc(OC)c(OC)c1`, the survival is 33% (active). The result for `N#Cc1nc(COc2cccc(Cl)c2)oc1NCCc1ccccc1` reads 39% (active); that for `O=c1cc(CSc2n[nH]c(-c3ccccc3)n2)[nH]c2ccccc12`, 129%.

In the case of `Cc1ccc(-c2cc(C(=O)N3CCN(S(=O)(=O)c4ccc(Br)s4)CC3)[nH]n2)cc1C`, the survival was 83%. The result for `COc1ccccc1C(=O)Nc1ccc(S(=O)(=O)Nc2nc(C)cc(C)n2)cc1` reads 61%. Take `Cc1nc2cc(-c3ccccc3)nn2c(C)c1CCC(=O)Nc1ccc(F)cc1F`: the survival was 61%.

`COCCNc1nc2c(S(=O)(=O)c3ccc(C)c(C)c3)nnn2c2ccc(Cl)cc12`: the survival is 89%. The result for `CCCCOc1cccc(C(=O)N(Cc2ccc(N(C)C)cc2)C2CCS(=O)(=O)C2)c1` (stereo unspecified) reads 56%. As to `CCOc1ccc(CNC(=O)c2nn(-c3ccc(OC)cc3)c(=O)c3c2c2ccccc2n3C)cc1`, the survival is 101%. On to `COC(=O)c1cc(NC(=O)c2nn(C)c3c2CSc2ccccc2-3)cc(C(=O)OC)c1`, for which the survival is 88%. The result for `CCOC(=O)c1ccccc1NC(=O)n1ncc2cc(Cl)ccc21` reads 85%; that for `O=C1CSC(c2ccccc2)N1Nc1nc(N2CCOCC2)nc(N2CCOCC2)n1` (stereo unspecified), 101%. The result for `CN1CCN(S(=O)(=O)c2cccc(S(=O)(=O)c3ccc(Cl)c(Cl)c3)c2)CC1` reads 102%; that for `O=C(CSc1nc2ccsc2c(=O)n1Cc1ccccc1Cl)NCc1ccc(Cl)cc1`, 101%. With `COc1ccc2nc(NC(=O)c3nc(SCc4cccc(C)c4)ncc3Cl)sc2c1`, the survival is 37% (active).

On to `Cc1nnc(NC(=O)c2nc(SCc3ccccc3F)ncc2Cl)s1`, for which the survival was 90%. For the compound `Cc1ccc(C)c(CN2C(=O)CSc3ccc(C(=O)NCc4ccc(F)cc4)cc32)c1`, the survival is 46% (active). The result for `CCn1c(=O)cc(SCC(=O)NCc2cccc(Cl)c2)c2ccccc21` reads 38% (active); that for `COc1ccc(C(=O)N(Cc2ccco2)Cc2ccccc2F)cc1Cl`, 98%; that for `COc1ccc(NC(=S)N(Cc2ccco2)Cc2cc3cc(C)c(C)cc3[nH]c2=O)cc1`, 38% (active).

`Cc1cccc(CSc2nc3c(c(=O)[nH]2)CCC3)c1`: the survival was 69%.

In the case of `Cc1cc(-c2ccccc2)nc2cc(C(N)=O)nn12`, the survival is 71%. The result for `Cc1ccc(NC(=O)CSc2nc(C)cc(C)c2C(=O)Nc2cccc(C)c2)cc1` reads 49%; that for `O=S(=O)(NCc1nc2cccnc2n1Cc1ccccc1Cl)c1ccc(F)c(Cl)c1`, 87%; that for `Cc1ccc(C(=O)Nc2ccc3oc(-c4cccnc4)nc3c2)c(Cl)c1`, 88%. In the case of `COc1cccc(-n2c(=O)c3sc4ccccc4c3n(CC(=O)Nc3ccccc3C)c2=O)c1`, the survival was 74%. The result for `COc1ccc(OC)c(NS(=O)(=O)c2ccc(-n3cccn3)cc2)c1` reads 95%; that for `O=C(CSc1nc2c(c(=O)[nH]1)CCC2)Nc1ccccc1F`, 73%.
